The whole screen tested about 3,200 compounds, of which about 110 (3.4%) showed an effect of 50% or more. For the sample, strong results were picked, then their nearest neighbours and some compounds at random.
Tested on: T1, V. cholerae SAD30
T1 construct: SAD30
Set-up: species or system S. aureus MSSA476 (TSB) or V. cholerae SAD30 (LB); 384-well bacterial growth screen at 25 uM, OD600 relative to DMSO control
Conditions: relative growth, OD600, LB; 25 µM; inhibitor

Row | SMILES | % of control remaining [%]
1 | CCC(=O)N1CCc2cc(C(=O)CCl)ccc21 [10-C22, 1-[5-(2-chloroacetyl)-2,3-dihydro-1H-indol-1-yl]propan-1-one] | 119.54
2 | CCc1ccc(OC(C)C(=O)N2CCN(C(=O)C(C)Cl)CC2)cc1 (stereo not drawn) [6-H16, 1-[4-(2-chloropropanoyl)piperazin-1-yl]-2-(4-ethylphenoxy)propan-1-one] | 86.302
3 | Cc1cccc2[nH]cc(C(=O)CCl)c12 [10-H09, 2-chloro-1-(4-methyl-1H-indol-3-yl)ethan-1-one] | 100.526
4 | O=C(CCl)Nc1cc(Cl)cc(Cl)c1 [4-K09, 2-chloro-N-(3,5-dichlorophenyl)acetamide] | 84.8825
5 | O=C(CCl)Nc1nnc(-c2ccccc2Cl)s1 [6-K17, 2-chloro-N-[5-(2-chlorophenyl)-1,3,4-thiadiazol-2-yl]acetamide] | 95.8574
6 | O=C1C=CC(=O)N1c1ccc(OC(F)F)cc1 [10-P11, 1-[4-(difluoromethoxy)phenyl]-2,5-dihydro-1H-pyrrole-2,5-dione] | 36.7816
7 | C=CC(=O)NCC12CC3CC(CC(C3)C1)C2 [1-F17, N-[(adamantan-1-yl)methyl]prop-2-enamide] | 83.4081
8 | N#CC(=Cc1cccc(O)c1)C(=O)Nc1ccc(N2CCOCC2)cc1 [8-I14, 2-cyano-3-(3-hydroxyphenyl)-N-[4-(morpholin-4-yl)phenyl]prop-2-enamide] | 71.0401
9 | C=CC(=O)N1CCC(C(=O)N(C)Cc2ccon2)CC1 [2-I14, N-methyl-N-[(1,2-oxazol-3-yl)methyl]-1-(prop-2-enoyl)piperidine-4-carboxamide] | 86.7992
10 | N#CC(=Cc1ccc(OC(F)F)cc1)C(=O)N1CCCC1 [8-L22, 3-[4-(difluoromethoxy)phenyl]-2-(pyrrolidine-1-carbonyl)prop-2-enenitrile] | 77.0224
11 | O=C1C=CC(=O)N1c1cc([N+](=O)[O-])ccc1Cl [10-H15, 1-(2-chloro-5-nitrophenyl)-2,5-dihydro-1H-pyrrole-2,5-dione] | 28.2096
12 | Cc1cccc(-n2cc(C(=O)CCl)nn2)c1 [10-L07] | 5.299
13 | CC(Cl)C(=O)Nc1c(C(C)C)cccc1C(C)C (stereo not drawn) [4-B15, N-[2,6-bis(propan-2-yl)phenyl]-2-chloropropanamide] | 91.4384
14 | C=CC(=O)N1CCC(F)CC1 [1-D14, 1-(4-fluoropiperidin-1-yl)prop-2-en-1-one] | 79.2444
15 | CC(Cl)C(=O)NCCc1nc2cc(F)ccc2s1 (stereo not drawn) [7-P11, 2-chloro-N-[2-(5-fluoro-1,3-benzothiazol-2-yl)ethyl]propanamide] | 81.4142
16 | C=CC(=O)Nc1cc(Cl)cc(C)c1OC [1-E16, N-(5-chloro-2-methoxy-3-methylphenyl)prop-2-enamide] | 87.145
17 | N#CC(=Cc1cc2c(cc1[N+](=O)[O-])OCO2)C(=O)NC1CCCCC1 [8-F22, 2-cyano-N-cyclohexyl-3-(6-nitro-1,3-dioxaindan-5-yl)prop-2-enamide] | 83.6846

Row | SMILES | % of control remaining [%]
18 | COc1ccc(C(=O)CCl)c(OC)c1 [10-G18, 2-chloro-1-(2,4-dimethoxyphenyl)ethan-1-one] | 111.748
19 | N#CC(=Cc1c(F)cccc1F)C(=O)Nc1ccccc1F [9-J12, 2-cyano-3-(2,6-difluorophenyl)-N-(2-fluorophenyl)prop-2-enamide] | 94.2896
20 | Cc1cc(C(=O)CCl)c(C)n1CCc1ccc(F)cc1 [10-G14, 2-chloro-1-{1-[2-(4-fluorophenyl)ethyl]-2,5-dimethyl-1H-pyrrol-3-yl}ethan-1-one] | 97.7206
21 | Cn1cc(C(=O)CCl)nn1 [10-M19, 2-chloro-1-(1-methyl-1H-1,2,3-triazol-4-yl)ethan-1-one] | 0
22 | O=C1C=CC(=O)N1c1ccc(F)cc1 [10-M10, 1-(4-fluorophenyl)-2,5-dihydro-1H-pyrrole-2,5-dione] | 16.8323
23 | CC(Cl)C(=O)N1CCN(C(=O)C(F)(F)F)C2(CCCCC2)C1 (stereo not drawn) [7-K06, 2-chloro-1-[1-(2,2,2-trifluoroacetyl)-1,4-diazaspiro[5.5]undecan-4-yl]propan-1-one] | 75.3345
24 | O=C(CCl)NCCc1ccc(Cl)cc1Cl [6-M16, 2-chloro-N-[2-(2,4-dichlorophenyl)ethyl]acetamide] | 96.0091
25 | Cc1cc(-n2c(C)cc(C(=O)CCl)c2C)no1 [10-C18, 2-chloro-1-[2,5-dimethyl-1-(5-methyl-1,2-oxazol-3-yl)-1H-pyrrol-3-yl]ethan-1-one] | 106.137
26 | O=C(CCl)c1c[nH]c(C(=O)N2CCCC2)c1 [10-A16, 2-chloro-1-[5-(pyrrolidine-1-carbonyl)-1H-pyrrol-3-yl]ethan-1-one] | 108.475
27 | CC(Cl)C(=O)Nc1sccc1C(N)=O (stereo not drawn) [5-C21, 2-(2-chloropropanamido)thiophene-3-carboxamide] | 107.429
28 | O=C(CCl)c1cn(-c2ccc(F)cc2)nn1 [10-F05] | 0.6234
29 | Cc1ccccc1N1C(=O)C=CC1=O [10-J13, 1-(2-methylphenyl)-2,5-dihydro-1H-pyrrole-2,5-dione] | 23.0664
30 | C=CC(=O)NCCC(=O)N1CCCN(c2cccnn2)CC1 [2-P16, N-{3-oxo-3-[4-(pyridazin-3-yl)-1,4-diazepan-1-yl]propyl}prop-2-enamide] | 95.7541
31 | O=C(CCl)Nc1cccc(S(=O)(=O)N=C2CCCCCN2)c1 [4-D08, N-{3-[(azepan-2-ylidene)sulfamoyl]phenyl}-2-chloroacetamide] | 107.656
32 | C=CC(=O)Nc1sc2c(c1C(N)=O)CCCCC2 [1-F21, 2-(prop-2-enamido)-4H,5H,6H,7H,8H-cyclohepta[b]thiophene-3-carboxamide] | 88.1913
33 | Cc1ccc(Sc2ccc(NC(=O)CCl)cc2)cc1C [4-G03, 2-chloro-N-{4-[(3,4-dimethylphenyl)sulfanyl]phenyl}acetamide] | 107.311
